Calls of active or inactive are those of the source. The calls were made as follows: active = hit-call score of the fitted dose curve at least 0.9, where 1 is the maximum; inactive = score below 0.9.
Columns and labels:
Details in all cases: mRNA level, 48 h; actives raise or lower the signal
[1] = read-out: Cytochrome P450 (CYP1A1), CYP1A1 (gene 1543); assay: LTEA_HepaRG_CYP1A1: Life Technologies and Expression Analysis (LTEA) Assay for Cytochrome P450 (CYP1A1) using HepaRG (AID 2283454)
Outline: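 Induction of CYP1A1 mRNA in a human hepatic cell line was measured 48 h after dosing, with 1 mM phenobarbital as induction positive control and 0.5% DMSO vehicle as baseline for bidirectional curve fitting.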

[2] = read-out: CFLAR gene, CFLAR (gene 8837); assay: LTEA_HepaRG_CFLAR: Life Technologies and Expression Analysis (LTEA) Assay for CFLAR gene using HepaRG (AID 2283455)
Outline: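 Gain- or loss-of-signal changes in CFLAR transcript were fitted bidirectionally relative to 0.5% DMSO. Cells (HepaRG, duplicate wells) were dosed for 48 h across eight half-log concentrations topping at 100 uM; quantitation by TaqMan qRT-PCR.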

[3] = read-out: Forkhead box O1 (FOXO1), FOXO1 (gene 2308); assay: LTEA_HepaRG_FOXO1: Life Technologies and Expression Analysis (LTEA) Assay for Forkhead box O1 (FOXO1) using HepaRG (AID 2283456)
Outline: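 Using one lot of HepaRG hepatic cells kept in 0.5% DMSO, the team applied test chemicals in duplicate, half-log dilutions from 100 uM, for 48 h. Expression, normalised to ACTB/GAPDH/POLR2A, was compared with vehicle in either direction.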

[4] = read-out: Forkhead box O3 (FOXO3), FOXO3 (gene 2309); assay: LTEA_HepaRG_FOXO3: Life Technologies and Expression Analysis (LTEA) Assay for Forkhead box O3 (FOXO3) using HepaRG (AID 2283459)
Outline: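 Gene-expression endpoint: FOXO3 transcript level by qRT-PCR in HepaRG cultures treated 48 h with chemicals up to 100 uM (half-log, 0.5% DMSO vehicle).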

[5] = read-out: ABC Transporter (ABCB1), ABCB1 (gene 5243); assay: LTEA_HepaRG_ABCB1: Life Technologies and Expression Analysis (LTEA) Assay for ABC Transporter (ABCB1) using HepaRG (AID 2283460)
Outline: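 Human liver HepaRG line treated 48 h with up to 100 uM compound (eight half-log points, 0.5% DMSO); ABCB1 mRNA change fitted bidirectionally against DMSO controls.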

[6] = read-out: growth arrest and DNA damage 45 (GADD45B), GADD45B (gene 4616); assay: LTEA_HepaRG_GADD45B: Life Technologies and Expression Analysis (LTEA) Assay for growth arrest and DNA damage 45 (GADD45B) using HepaRG (AID 2283461)
Outline: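 Values are bidirectional concentration-response fits against 0.5% DMSO controls. Underlying data: qRT-PCR mRNA levels in human HepaRG liver cells treated 48 h in serum-free induction medium, eight concentrations topping at 100 uM.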

[7] = read-out: ABC Transporter (ABCC3), ABCC3 (gene 8714); assay: LTEA_HepaRG_ABCC3: Life Technologies and Expression Analysis (LTEA) Assay for ABC Transporter (ABCC3) using HepaRG (AID 2283462)
Outline: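 Differentiated HepaRG liver cells receive test chemicals at eight concentrations (max 100 uM) for 48 h. Expression of ABCC3 is quantified by qRT-PCR against ACTB, GAPDH and POLR2A, and activity is fitted in both directions against the DMSO control.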

[8] = read-out: ABC Transporter (ABCB11), ABCB11 (gene 8647); assay: LTEA_HepaRG_ABCB11: Life Technologies and Expression Analysis (LTEA) Assay for ABC Transporter (ABCB11) using HepaRG (AID 2283463)
Outline: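 Using HepaRG cultures held in 0.5% DMSO, chemicals were tested at half-log dilutions from 100 uM for 48 h. Induction or suppression of ABCB11 mRNA, normalized to ACTB, GAPDH and POLR2A, was fitted bidirectionally against vehicle.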

[9] = read-out: ABC Transporter (ABCC2), ABCC2 (gene 1244); assay: LTEA_HepaRG_ABCC2: Life Technologies and Expression Analysis (LTEA) Assay for ABC Transporter (ABCC2) using HepaRG (AID 2283464)
Outline: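 Gene expression of ABCC2 was determined by qRT-PCR in HepaRG cells exposed 48 h to chemicals (highest 100 uM, half-log dilutions). Activity was fitted in both directions relative to 0.5% DMSO vehicle.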

[10] = read-out: Broad substrate specificity ATP-binding cassette transporter ABCG2 (Homo sapiens) (UniProt Q9UNQ0); assay: LTEA_HepaRG_ABCG2: Life Technologies and Expression Analysis (LTEA) Assay for ABC Transporter (ABCG2) using HepaRG (AID 2283465)
Outline: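 Gene expression of ABCG2 in HepaRG liver cells is quantified by qRT-PCR following 48 h exposure across an eight-point series topping at 100 uM. Values come from bidirectional fitting relative to DMSO vehicle.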

[11] = read-out: ATP-citrate lyase (ACLY), ACLY (gene 47); assay: LTEA_HepaRG_ACLY: Life Technologies and Expression Analysis (LTEA) Assay for ATP-citrate lyase (ACLY) using HepaRG (AID 2283466)
Outline: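 ACLY expression changes in human HepaRG liver cells are quantified by qRT-PCR after 48 h exposure to test chemicals (maximum 100 uM, half-log steps). Values are fitted in both directions relative to 0.5% DMSO vehicle.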

[12] = read-out: Peroxisomal acyl-coenzyme A oxidase 1 (ACOX1) gene, ACOX1 (gene 51); assay: LTEA_HepaRG_ACOX1: Life Technologies and Expression Analysis (LTEA) Assay for Peroxisomal acyl-coenzyme A oxidase 1 (ACOX1) gene using HepaRG (AID 2283467)
Outline: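 Human HepaRG hepatic cultures, 48 h treatment with test chemicals up to 100 uM. ACOX1 expression read by qRT-PCR relative to 0.5% DMSO vehicle.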

[13] = read-out: Alkaline Phosphatase, Placental (ALPP) gene, ALPP (gene 250); assay: LTEA_HepaRG_ALPP: Life Technologies and Expression Analysis (LTEA) Assay for Alkaline Phosphatase, Placental (ALPP) gene using HepaRG (AID 2283468);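 as to AC50: ALPP transcript by TaqMan qRT-PCR normalized to ACTB GAPDH and POLR2A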
Outline: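 Expression of ALPP was quantified by qRT-PCR against three housekeeping genes in human HepaRG cultures treated for 48 h with an eight-point concentration series up to 100 uM. Activity in either direction was fitted relative to 0.5% DMSO.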

[14] = read-out: Bcl-2 (BAD) gene, BAD (gene 572); assay: LTEA_HepaRG_BAD: Life Technologies and Expression Analysis (LTEA) Assay for Bcl-2 (BAD) gene using HepaRG (AID 2283469)
Outline: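 Activity values reflect up- or down-regulation of BAD mRNA in human HepaRG hepatic cells treated 48 h in serum-free medium, with eight-point half-log dosing capped at 100 uM and 0.5% DMSO vehicle.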

[15] = read-out: Bcl-2 (BAX) gene, BAX (gene 581); assay: LTEA_HepaRG_BAX: Life Technologies and Expression Analysis (LTEA) Assay for Bcl-2 (BAX) gene using HepaRG (AID 2283470)
Outline: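 qRT-PCR read-out of BAX mRNA, normalized to three housekeeping genes, after 48 h chemical exposure of human HepaRG cells in serum-free induction medium; eight-point half-log series, top 100 uM, 0.5% DMSO vehicle; bidirectional fit versus DMSO.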

[16] = read-out: adenosine kinase (ADK) gene, ADK (gene 132); assay: LTEA_HepaRG_ADK: Life Technologies and Expression Analysis (LTEA) Assay for adenosine kinase (ADK) gene using HepaRG (AID 2283471)
Outline: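 Differentiated HepaRG cells dosed 48 h in serum-free induction medium, 0.5% DMSO vehicle, eight half-log concentrations from 100 uM, in duplicate. ADK mRNA by TaqMan qRT-PCR normalised to ACTB, GAPDH, POLR2A; bidirectional fit versus DMSO.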

[17] = read-out: Alpha-fetoprotein (AFP) gene, AFP (gene 174); assay: LTEA_HepaRG_AFP: Life Technologies and Expression Analysis (LTEA) Assay for Alpha-fetoprotein (AFP) gene using HepaRG (AID 2283472);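 as to AC50: AFP transcript by TaqMan qRT-PCR normalized to ACTB GAPDH and POLR2A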
Outline: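 qRT-PCR (Fluidigm TaqMan) readout of AFP transcript, normalized to three housekeeping genes, fitted bidirectionally against 0.5% DMSO baseline. HepaRG cells received chemicals for 48 h in serum-free induction medium, top concentration 100 uM, half-log steps.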

BCL2L11 (gene 10018) = assay: LTEA_HepaRG_BCL2L11: Life Technologies and Expression Analysis (LTEA) Assay for Bcl-2 (BCL2L11) gene using HepaRG (AID 2283473)
Outline: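 Cells were plated, cultured 48 h, switched to serum-free induction medium, then dosed in duplicate for 48 h at eight half-log concentrations up to 100 uM. Lysates underwent RNA isolation and TaqMan qRT-PCR; gain or loss versus DMSO was fitted.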

[18] = read-out: growth arrest and DNA damage 45 (GADD45A), GADD45A (gene 1647); assay: LTEA_HepaRG_GADD45A: Life Technologies and Expression Analysis (LTEA) Assay for growth arrest and DNA damage 45 (GADD45A) using HepaRG (AID 2283458)
Outline: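 HepaRG, 48 h exposure, 8 conc. (top 100 uM, half-log steps), 0.5% DMSO vehicle, duplicates. Read-out: qRT-PCR mRNA level, housekeeping-normalized (ACTB/GAPDH/POLR2A). Curves fit bidirectionally vs DMSO baseline.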

Sequence of Broad substrate specificity ATP-binding cassette transporter ABCG2 (Homo sapiens) (Q9UNQ0 whole entry, looked up): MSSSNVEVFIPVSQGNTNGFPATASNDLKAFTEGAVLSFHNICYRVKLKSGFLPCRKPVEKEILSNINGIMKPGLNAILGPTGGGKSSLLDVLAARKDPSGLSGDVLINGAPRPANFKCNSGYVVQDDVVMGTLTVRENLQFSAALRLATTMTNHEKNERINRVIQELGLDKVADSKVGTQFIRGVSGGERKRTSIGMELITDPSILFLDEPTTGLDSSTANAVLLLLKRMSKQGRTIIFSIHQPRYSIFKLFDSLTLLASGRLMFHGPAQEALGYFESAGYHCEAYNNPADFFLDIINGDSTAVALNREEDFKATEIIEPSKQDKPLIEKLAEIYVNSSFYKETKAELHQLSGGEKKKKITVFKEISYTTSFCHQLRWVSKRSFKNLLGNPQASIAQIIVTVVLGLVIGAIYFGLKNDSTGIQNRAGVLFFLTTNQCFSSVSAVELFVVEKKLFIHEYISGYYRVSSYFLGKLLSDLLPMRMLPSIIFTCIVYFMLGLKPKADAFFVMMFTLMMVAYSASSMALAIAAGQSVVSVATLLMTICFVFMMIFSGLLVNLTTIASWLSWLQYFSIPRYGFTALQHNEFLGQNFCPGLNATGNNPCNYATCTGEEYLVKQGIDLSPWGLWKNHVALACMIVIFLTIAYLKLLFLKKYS

O=C1NC(=O)C(c2ccccc2)(c2ccccc2)N1
AC50 [1]: 65.1 µM (active) | outcome [2]: inactive | outcome [3]: inactive | outcome [4]: inactive | outcome [5]: inactive | outcome [6]: inactive | outcome [7]: inactive | outcome [8]: inactive | AC50 [9]: 50 µM (active) | outcome [10]: inactive | outcome [11]: inactive | outcome [12]: inactive | outcome [13]: inactive | outcome [14]: inactive | outcome [15]: inactive | outcome [16]: inactive | outcome [17]: inactive | outcome (BCL2L11 (gene 10018)): inactive

CCc1cc(C2=C(C(=O)O)N(c3ccccc3C(F)(F)F)S(=O)(=O)c3ccccc32)cc2c1OCO2
AC50 [1]: 50 µM (active) | outcome [2]: inactive | outcome [3]: inactive | outcome [4]: inactive | AC50 [5]: 3.3 µM (active) | outcome [6]: inactive | outcome [7]: inactive | AC50 [8]: 32.1 µM (active) | AC50 [9]: 1.64 µM (active) | AC50 [10]: 23.7 µM (active) | AC50 [11]: 65.2 µM (active) | outcome [12]: inactive | AC50 [13]: 30.9 µM (active) | outcome [14]: inactive | AC50 [15]: 50 µM (active) | outcome [16]: inactive | AC50 [17]: 65 µM (active) | outcome (BCL2L11 (gene 10018)): inactive

CCCCC(CC)COC(=O)CCCCCCCC(=O)OCC(CC)CCCC (stereo unspecified)
AC50 [1]: 50 µM (active) | outcome [2]: inactive | outcome [3]: inactive | outcome [18]: inactive | outcome [4]: inactive | outcome [6]: inactive | outcome [7]: inactive | outcome [8]: inactive | outcome [9]: inactive | outcome [10]: inactive | outcome [11]: inactive | outcome [12]: inactive | outcome [13]: inactive | outcome [14]: inactive | outcome [15]: inactive | outcome [17]: inactive | outcome (BCL2L11 (gene 10018)): inactive

CN(C)C(=O)NC1(c2ccccc2)CCN(CC[C@@]2(c3ccc(F)c(F)c3)CN(C(=O)c3ccccc3)CCO2)CC1
AC50 [1]: 47 µM (active) | outcome [2]: inactive | outcome [3]: inactive | outcome [18]: inactive | outcome [4]: inactive | outcome [6]: inactive | AC50 [7]: 47 µM (active) | AC50 [8]: 1.96 µM (active) | AC50 [9]: 3.81 µM (active) | outcome [10]: inactive | AC50 [11]: 47 µM (active) | outcome [13]: inactive | outcome [14]: inactive | outcome [15]: inactive | outcome [16]: inactive | AC50 [17]: 36.8 µM (active) | outcome (BCL2L11 (gene 10018)): inactive

CC(=O)O
AC50 [1]: 72.2 µM (active) | outcome [2]: inactive | outcome [3]: inactive | outcome [18]: inactive | outcome [4]: inactive | outcome [6]: inactive | outcome [7]: inactive | outcome [8]: inactive | outcome [9]: inactive | outcome [10]: inactive | outcome [11]: inactive | outcome [13]: inactive | outcome [14]: inactive | outcome [15]: inactive | outcome [17]: inactive | outcome (BCL2L11 (gene 10018)): inactive

COC(=O)CCC(=O)OC
AC50 [1]: 50 µM (active) | outcome [2]: inactive | outcome [3]: inactive | outcome [18]: inactive | outcome [4]: inactive | outcome [6]: inactive | outcome [7]: inactive | outcome [8]: inactive | outcome [9]: inactive | outcome [10]: inactive | outcome [11]: inactive | outcome [13]: inactive | outcome [14]: inactive | outcome [15]: inactive | outcome [16]: inactive | outcome [17]: inactive | outcome (BCL2L11 (gene 10018)): inactive

CCCCCCC(C=O)=Cc1ccccc1
outcome [1]: inactive | outcome [2]: inactive | outcome [3]: inactive | outcome [4]: inactive | outcome [5]: inactive | outcome [6]: inactive | outcome [7]: inactive | outcome [8]: inactive | outcome [9]: inactive | outcome [10]: inactive | outcome [11]: inactive | outcome [12]: inactive | outcome [13]: inactive | outcome [14]: inactive | outcome [15]: inactive | outcome [16]: inactive | outcome [17]: inactive | outcome (BCL2L11 (gene 10018)): inactive

— PubChem BioAssay (EPA / NIEHS)
